# KCNH2 3.1 block – inhibitors of human KCNH2 3.1 potassium channel isoform | U2OS KCNH2 3.1, thallium flux FluxOr; stronger effect = lower value | activity change, % (tested at about 1.8 µM) | 340,000 tested, 0.95% active | AID 720553;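 active = maximum activity change below -70%; inconclusive = maximum activity change from -70% to -50%; inactive = maximum activity change above -50%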;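 also: thallium influx rate constant from kinetic fluorescence after stimulation buffer; % is scaled to controls: 0 for no effect and ±100 for the full control effect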
#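 Kinetic fluorescence (2 min after stimulation buffer) measures Tl+ influx through KCNH2 3.1 expressed by viral transduction in U2OS cells; the rate constant is normalized against DMSO controls serving as positive and negative references.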
# hERG WT inh – blocks the wildtype human KCNH2 potassium channel; Q12809; U2OS, BacMam KCNH2, thallium flux FluxOr; stronger effect = lower value; activity change, % at 1.84 µM; 340,000 tested, 0.37% active;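 active = maximum activity change below -70%; inconclusive = maximum activity change between -70% and -50%; inactive = maximum activity change above -50%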; also: % is scaled to controls: 0 for no effect and ±100 for the full control effect
#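 U2OS cells transduced with wild-type KCNH2 virus are loaded with FluxOr dye for 45 min, and thallium flux is measured in kinetic reads before and after stimulation buffer. Rate constants are normalized to DMSO controls.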
# TRPV1 potentiator – potentiators of human vanilloid receptor 1 (TRPV1). AID 540277. 320,000 tested, 0.02% active. potentiation, % at 8.33 µM. TRPV1-expressing cells, Fluo-8 calcium influx, capsaicin EC20 potentiation; in the data active = potentiation above about 80%; inconclusive = between about 30% and that limit; also: 0% is about no effect
#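 TRPV1-expressing cells were cultured overnight at 35.5C and loaded with Fluo-8 calcium dye for 40 to 90 min at room temperature. After a 10 s baseline, compound was added and calcium influx was read kinetically for 3 min (ex 480/em 520 nm).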
# ClpP mod – qHTS Assay for Activators of ClpP. ATP-dependent Clp protease proteolytic subunit (Bacillus subtilis (strain 168)), P80244. purified B. subtilis ClpP, FRET peptide cleavage, 20 min. Potency, µM (titrated, usually from 57.5 µM), without a hit: at the highest dose activity change, negative = active. 340,000 tested, 1.9% active. AID 651965, 2013; active = well fitted falling curve with a large enough effect; inconclusive = small, poorly fitted or top-dose-only effect; inactive = no such curve, though single readings can be large or run the other way; also: potency is read from the fitted curve at half-maximal effect; the source files actives as falling curves though it sought activators and does not explain the sign; nearly all actives have a fitted effect of over 65% in size
#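 Buffer: 100 mM Tris/HCl pH8, 100 mM KCl, 0.05% low protease BSA, 2.5% glycerol, 0.01% Tween-20. ClpP 10 microg/mL final; 20 min RT; delta FRET normalized to ADEP and DMSO controls.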
# p53 reactivation – restores transcriptional activity of mutant p53; H1299 p53-A138V BP100-luciferase reporter, luminescence, 24 h; Potency, µM (highest dose often 92.2 µM), inactives show at the top dose activity change, positive = activation, actives largely listed as activators; 320,000 tested, 0.063% active; active = well fitted activation curve with a large enough effect; inconclusive = small, poorly fitted or top-dose-only effect; inactive = no such curve, though single readings can be large or run the other way; also: potency is read from the fitted curve at half-maximal effect; % of control where 0% means no effect; nearly all actives have a fitted effect of over 45% in size
#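 p53-null H1299 cells stably carrying temperature-sensitive p53-A138V and a BP100-luciferase reporter were pinned with compounds (4-point, 1:5 series) and held 24 hrs at 37 deg C. Luminescence was read 10 min after detection reagent.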
# TRPV1 agonist – activates the human vanilloid receptor TRPV1; Q8NER1; TRPV1-expressing cells, Fluo-8 calcium influx, agonist mode; activation, % at 8.33 µM; 320,000 tested, 0.19% active; in the data active = activation above about 80%; inconclusive = between about 30% and that limit; also: 0% is about no effect
#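 Fluo-8 calcium influx in TRPV1-expressing cells, kinetic read (ex 480/em 520 nm). Compound added and read 3 min for agonist activity, followed by capsaicin at EC20 final and 2 min further read for enhancement.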
# Active calls of the source: *; ? = inconclusive; nt = no result given. In the library only some 2.6% were active in any assay of this set; here they are far more common.
SMILES,KCNH2 3.1 block,hERG WT inh,TRPV1 potentiator,ClpP mod,p53 reactivation,TRPV1 agonist
COc1ccc(-c2[nH]c(-c3ccc(C)cc3)nc2SCC(=O)NC2CCCC2)cc1,-3,2,19,4%,-7%,0
Nc1n[nH]c2c1C1(CCCCC1)Cc1ccccc1-2,-5,-5,5,-8%,-7%,0
Cc1ccc(-c2nc3ccccc3[nH]2)s1,18,4,3,-2%,0%,2
Cc1c(C(=O)NCc2ccc(C(C)C)cc2)sc(=O)n1Cc1ccc(S(=O)(=O)N(C)C)cc1,nt,nt,nt,-1%,nt,nt
CSc1ncc(Cl)c(C(=O)Nc2c(C(=O)c3ccc(C)c(F)c3)oc3ccccc23)n1,nt,nt,nt,0%,nt,nt
COc1ccc(-c2nc3ccccn3c2NCc2ccc3c(c2)OCO3)cc1,-23,7,-11,?,22%,?
CCOC(=O)CC(NC(=O)CCc1c(C)nc2cc(-c3ccccc3)nn2c1C)c1ccc(C)cc1 (stereo not drawn),nt,nt,nt,5%,nt,nt
O=C(CN1C(=O)COc2ccc(S(=O)(=O)N3CCCC3)cc21)Nc1cccc(F)c1,-116*,12,-11,1%,-16%,0
Cc1c(C(=O)NCCSCc2ccccc2)cccc1[N+](=O)[O-],-77*,4,-7,-2%,-6%,?
CN(C)c1ccc(CNC(=O)C2CCN(S(=O)(=O)c3cn(C)cn3)CC2)cc1,nt,nt,nt,-4%,nt,nt
COC(CNC(=O)CCc1c(C)nc2c(c(C)nn2-c2ccc(C)cc2)c1C)OC,19,3,-21,4%,-7%,82*
CC(=O)c1ccc(NC(=O)CCc2c(C)nc3c(c(C)nn3-c3ccc(C)cc3)c2C)cc1,nt,nt,nt,14µM*,nt,nt
CC(C)(C)C1CCc2c(sc(NC(=O)c3cc4ccccc4c(=O)o3)c2C(N)=O)C1 (stereo not drawn),nt,nt,nt,1%,nt,nt
Cc1ccc(NC(=O)N2CCN3CCCCC3C2)cc1C (stereo not drawn),nt,nt,nt,-1%,nt,nt
O=C(CC1CCCC1)N1CCCC(Nc2ccc(F)cc2)C1 (stereo not drawn),-96*,-10,-5,-11%,-14%,3
Nc1nc(-c2ccccc2Cl)cs1,-71*,4,nt,-30%,nt,nt
O=C(c1ccc(Cl)cc1)n1nc(-c2ccco2)nc1NCc1cccs1,nt,nt,nt,1%,nt,nt
Cc1c(NC(=O)COc2cccc3c2OC(C)(C)C3)c(=O)n(-c2ccccc2)n1C,-107*,-1,10,0%,2%,-2
Cc1ccccc1C(=O)Nc1cc(S(=O)(=O)N2CCCCC2)ccc1N1CCN(C)CC1,4,14,-19,2%,-15%,22
C(=C1C=c2ccccc2=C1)c1ccc(N=Nc2ccc(C=C3C=c4ccccc4=C3)cc2)cc1,nt,nt,nt,1%,nt,nt
Cc1ccc(Nc2ccc(C(=O)O)cc2N)cc1,-3,-12,9,-25%,22%,2
O=C(COC(=O)c1cc(F)c(F)cc1Cl)NC1CC1,13,3,-7,1%,0%,1
CC(C)C[C@@H](CSc1ccccc1)N1CCN(CCc2ccccc2)CCC1=O,-101*,-77*,1,-1%,28%,7
CCOC(=O)CSc1nc2sc3c(c2c(=O)n1C1CCCCC1)CCN(C)C3,20,-11,19,28µM*,-7%,-1
CCOC(=O)Nc1ccc(=O)n(Cc2c(Cl)cccc2Cl)c1,-8,-2,nt,28µM*,-3%,nt
CN(C)N=Nc1ccc(/C=C2\C=Cc3ccccc32)cc1,nt,nt,nt,1%,nt,nt
COc1ccc(Cn2nnnc2C(c2cccs2)N2CCN(c3ccc([N+](=O)[O-])cc3)CC2)cc1 (stereo not drawn),-99*,?,-3,?,-12%,2
O=C(Cn1nnc(-c2ccc(OCc3ccccc3F)cc2)n1)N1CCOCC1,-90*,25,19,0%,24%,1
N=c1n(CC(=O)c2ccc([N+](=O)[O-])cc2)c2ccccc2n1Cc1ccc(Cl)cc1,7,0,15,1%,2%,-6
COc1ccc(/C=C2\C=Cc3ccccc32)cc1OC,nt,nt,nt,1%,nt,nt

# Compound activity from PubChem.
